Screens (PubChem BioAssay)
Shown are actives, neighbours in structure and some others; about 3.3% of the full set was active somewhere.
SIRT5 inh: SIRT5 desuccinylase inhibitors, primary screen, biochemical, fluorescence imaging, single point, set 5. inhibition, % at 15 µM. NAD-dependent protein deacylase sirtuin-5, mitochondrial (Homo sapiens), Q9NXA8. hit rate 1.1% among 330,000. Purified SirT5, succinyl-peptide AMC, trypsin-coupled fluorescence; in the data active means inhibition above about 15%
Target sequence (Q9NXA8 whole entry, looked up): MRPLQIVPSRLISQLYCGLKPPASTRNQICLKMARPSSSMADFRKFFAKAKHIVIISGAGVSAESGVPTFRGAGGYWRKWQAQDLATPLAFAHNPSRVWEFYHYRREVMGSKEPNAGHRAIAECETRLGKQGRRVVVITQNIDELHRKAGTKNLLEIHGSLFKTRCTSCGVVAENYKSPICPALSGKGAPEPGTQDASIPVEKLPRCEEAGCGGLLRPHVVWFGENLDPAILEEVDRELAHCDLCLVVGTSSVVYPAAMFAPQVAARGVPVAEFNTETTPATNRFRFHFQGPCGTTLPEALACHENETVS
FGF22 binding: binders of human FGF22 protein, primary screen, FGF22 synaptogenesis inhibitor project, biophysical, thermal shift, single point | Fibroblast growth factor 22 (Homo sapiens), Q9HCT0 | recombinant FGF22 thermal shift, SYPRO orange fluorescence; percent of sucrose octasulfate shift, DMSO zero | activity (Tm shift, normalised), % at 9.99 µM | hit rate 1.5% among 340,000 | AID 651658, 2012;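 active means mean Tm shift, scaled 0 neutral to 100 positive control, at about 1.3% or above, every replicate too, limit read from the data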
Target sequence (Q9HCT0 whole entry, looked up): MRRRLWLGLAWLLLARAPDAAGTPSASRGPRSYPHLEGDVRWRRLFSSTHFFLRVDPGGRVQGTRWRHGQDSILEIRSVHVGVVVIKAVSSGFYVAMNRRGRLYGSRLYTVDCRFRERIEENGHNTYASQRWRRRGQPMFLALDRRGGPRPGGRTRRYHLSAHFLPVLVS
ERAP1 inh: human ERAP1 aminopeptidase inhibitors, primary screen, biochemical, single point, plate reader | Endoplasmic reticulum aminopeptidase 1 (Homo sapiens), Q9NZ08 | recombinant ERAP1, Leu-AMC fluorescence, 60 min | inhibition, % at 10.7 µM | hit rate 0.15% among 340,000;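 active means mean replicate inhibition of at least 30%, or all replicates individually reaching that 30% level; inactive means mean below 30% and not every replicate reaching it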;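 further: 0% = neutral control wells and 100% = L-leucinethiol positive control wells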
CASP6 VEID inh: human caspase-6 inhibitors, primary screen, biochemical, VEID-R110 fluorescence, single point, set 2; P55212; purified caspase-6, Z-VEID-R110 cleavage fluorescence; inhibition, % at 12.5 µM; hit rate 0.53% among 350,000; AID 686996, 2013;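 active means mean inhibition across replicates at least about 35%, with every replicate also reaching that limit, limit read from the data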;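 further: 0% = median of neutral control wells and 100% = no fluorescence left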
GSIS activator: GLuc luminescence reporter in INS-1E cells, primary screen for activators of glucose-dependent secretion of insulin; AID 743287, 2014; activation, % at 16.6 µM; hit rate 0.61% among 370,000; INS-1E GLuc reporter insulin secretion, 2-3 h;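 active means lowest replicate activation of at least 40%, so every replicate reaches that level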;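 further: 0% = median of neutral control wells and 100% = median of IBMX positive control wells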
An asterisk follows results filed as active; . = not tested or not shown; + = active, no number.

SMILES | SIRT5 inh | FGF22 binding | ERAP1 inh | CASP6 VEID inh | GSIS activator
Nc1nc(NCC2CCCO2)nc(Nc2ccc(F)cc2)c1[N+](=O)[O-] (centres undefined) | . | . | . | . | -1.6
C[C@@H]1CN([C@@H](C)CO)C(=O)Cc2cc(NS(=O)(=O)c3ccccc3)ccc2O[C@H]1CN(C)CC1CCCCC1 | 19.0* | -0.8 | -1.2 | 2.4 | -11.8
O=C1N/C(=N\S(=O)(=O)Cc2ccccc2)S/C1=C/c1cccc([N+](=O)[O-])c1 | 2.8 | 1.3 | 2.7 | 21.4 | -44.0
CC(=O)Nc1ccc(S(=O)(=O)/N=C2\C(=O)c3ccccc3C([O-])=C2n2cc[n+](-c3ccccn3)c2)cc1 | 2.6 | 0.3 | -1.0 | 68.3* | 10.2
COCC(=O)Nc1ccc2c(c1)OC[C@@H](C)N(CC1CCCCC1)C[C@H](C)[C@@H](OC)CN(C)C2=O | -1.0 | -0.2 | -1.4 | 4.7 | -5.6
C[C@@H]1CN([C@H](C)CO)C(=O)c2cc(NC(=O)c3ccncc3)ccc2O[C@@H](C)CCCCO[C@H]1CN(C)Cc1ccncc1 | . | . | . | . | 6.3
O=[N+]([O-])c1ccc(-c2nc(NCC3CCCO3)c3ccccc3n2)cc1 (centres undefined) | -4.1 | 0.1 | -1.4 | -0.5 | 43.6*
CO[C@H]1CN(C)C(=O)c2cc(NC(C)=O)ccc2OC[C@H](C)N(C(=O)CN(C)C)C[C@H]1C | -0.8 | . | 0.7 | -7.7 | 3.7
COC(=O)CSc1nc(C)c(C)c(C)c1C(N)=O | -6.3 | 43.2* | -9.8 | -2.4 | 7.2
Cc1ccc(NC(=O)CO/N=C(\N)c2ccccc2)cc1C | . | 43.2* | -0.4 | -1.5 | .
COc1ccc2c3c([nH]c2c1)[C@H](CO)N(Cc1cccnc1)CC31CCN(C(=O)c2cccnc2)CC1 | 0.3 | 0.0 | 3.7 | 1.5 | 10.3
CCOc1ccc(C(=O)NCC(=O)OCCN2C(=O)c3ccccc3C2=O)cc1OCC | -2.0 | 0.3 | -0.8 | -3.3 | 57.0*
CCOc1ccc(NC(=O)CN(C)C(=O)c2cc(C)nc3ccccc23)cc1OCC | 9.1 | -0.2 | 0.0 | 37.5* | .
O=C(NC1CCCCC1)N[C@H]1C=C[C@@H](CC(=O)N2CCOCC2)O[C@@H]1CO | 7.7 | 0.2 | 1.1 | 36.8* | 20.7
CC1Cc2ccccc2N1CC(=O)Nc1ccc(Cl)c(S(=O)(=O)N(C)C)c1 (centres undefined) | 16.4* | 0.0 | 0.1 | . | 2.3
C[C@@H]1CN([C@@H](C)CO)C(=O)Cc2cc(NC(=O)CCCCCC(=O)Nc3ccccc3N)ccc2O[C@@H]1CN(C)Cc1ccc(Oc2ccccc2)cc1 | 26.0* | 0.2 | 0.1 | 1.3 | 17.0
COC(=O)c1c(NC(=O)/C=C/C(=O)O)sc(C)c1-c1ccc(C)cc1 | 3.6 | 0.2 | 2.8 | 6.2 | -5.1
COc1ccc(NC(=O)N(C)C[C@H]2Oc3ccc(NS(=O)(=O)c4ccc(C)cc4)cc3C(=O)N([C@H](C)CO)C[C@@H]2C)cc1 | . | . | . | . | 29.0
N#C[C@@H]1[C@H](c2ccccc2-c2ccccc2F)[C@@H](CO)N1C(=O)c1cccc(F)c1 | 17.6* | 0.2 | 2.8 | 0.6 | -13.9
O=C(Cc1ccc([N+](=O)[O-])cc1)Nc1cccc(C(F)(F)F)c1 | -2.5 | 43.7* | 0.5 | -1.3 | -3.4
COc1ncnc2c1ncn2CCCN1CCN(c2ccccn2)CC1 | 27.7* | 0.1 | 3.2 | -4.8 | -10.1
COc1cccc(NC(=O)Nc2ccc3c(c2)C(=O)N(C)[C@@H]2CC[C@@H](CC(=O)NCCc4ccccc4)O[C@@H]2CO3)c1 | . | 0.4 | -0.4 | 6.5 | -14.4
Cn1ncc(Cl)c1C(=O)N/N=C/c1ccccn1 | 21.6* | -0.1 | 0.2 | -1.7 | 4.7
N#Cc1ccc(COC(=O)c2cccnc2Cl)cc1 | -2.0 | 0.1 | -2.0 | -2.8 | 3.8
C[C@@H]1CN([C@H](C)CO)C(=O)Cc2cc(NS(C)(=O)=O)ccc2O[C@@H]1CN(C)CC1CC1 | 16.5* | -0.3 | 0.6 | 3.1 | 3.6
C[C@H]1CCCCO[C@H](CN(C)C(=O)Nc2cccc3ccccc23)[C@@H](C)CN([C@@H](C)CO)C(=O)c2cc(NC(=O)Nc3ccc4c(c3)OCO4)ccc2O1 | 8.3 | 12.5* | -2.2 | -1.8 | 14.3
CC(=O)NNc1nc(-c2ccccc2)c2cc(Cl)ccc2n1 | 1.0 | 0.0 | 2.6 | 2.5 | 3.4
